Test [1] deals with MKL-1. Kind of test: qHTS assay to identify novel small-molecules to repurpose for Merkel cell carcinoma treatment (AID 1296009). Further: nearly all actives have a fitted effect of over 60% in size. To be noted: MCC and control cell lines, CellTiter-Glo viability, 72 h; series mostly up to 46 µM. In a few lines: (§1)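 Dose-response viability screen; 72 hr exposure at 37 degree celsius; CellTiter-Glo added, 10 min room temperature, luminescence read; RLUs scaled between no-cell and DMSO wells.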
A general note: Quantitative high-throughput screening tests each substance at several concentrations.

The subject of test [2] is MKL-2. The test is described as above. To be noted: MCC and control cell lines, CellTiter-Glo viability, 72 h; series mostly up to 46 µM. Summed up:
as §1
Background: ATP-based viability assays read luminescence as a measure of living cells.

Test [3] relates to NIH3T3. Described as above. Particulars: MCC and control cell lines, CellTiter-Glo viability, 72 h; at 44.8 µM (top of the series) unless noted. Summed up: as §1
In test [4] the test system is UISO. The description is as above. Particulars: MCC and control cell lines, CellTiter-Glo viability, 72 h; series mostly up to 46 µM. In a few lines:
as §1

The test system of test [5] is WaGa. The test is described as above. Particulars: MCC and control cell lines, CellTiter-Glo viability, 72 h; series mostly up to 46 µM. In a few lines: as §1
The test system of test [6] is C33A. Kind of test: Primary qHTS to identify gynecologic anti-cancer compounds using libraries of approved drugs and bioactive compounds (AID 1345084). Further: nearly all actives have a fitted effect of over 55% in size. To be noted: Gynecologic cancer cell panel viability, ATPlite luminescence, 48 h; series mostly up to 57.5 µM. In a few lines: (§2)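 Luminescence from the ATPlite ATP-monitoring reagent indicates viable cell number; lower signal means cytotoxicity. Cells received compound 16 h after seeding and were exposed for 48 h across five concentrations.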

Test [7] concerns CAOV3. The test is described as above. Particulars: Gynecologic cancer cell panel viability, ATPlite luminescence, 48 h; series mostly up to 57.5 µM. Summed up: as §2
The test system of test [8] is CASKI. The test is described as above. Particulars: Gynecologic cancer cell panel viability, ATPlite luminescence, 48 h; series mostly up to 57.5 µM. In a few lines: as §2
Test [9] deals with Es-2. The test is described as above. Particulars: Gynecologic cancer cell panel viability, ATPlite luminescence, 48 h; series mostly up to 57.5 µM. In a few lines: as §2
For test [10], the system named is HeLa. The description is as above. To be noted: Gynecologic cancer cell panel viability, ATPlite luminescence, 48 h; series mostly up to 57.5 µM. Summed up: as §2
Test [11] concerns Hek293T. The test is described as above. To be noted: Gynecologic cancer cell panel viability, ATPlite luminescence, 48 h, control line for the selectivity index; series mostly up to 57.5 µM. In a few lines: as §2
The subject of test [12] is JEG-3. Described as above. To be noted: Gynecologic cancer cell panel viability, ATPlite luminescence, 48 h; series mostly up to 57.5 µM. Summed up:
as §2

Test [13] concerns PA-1. Described as above. To be noted: Gynecologic cancer cell panel viability, ATPlite luminescence, 48 h; series mostly up to 57.5 µM. Summed up:
as §2

Test [14] relates to SKOV3. Described as above. To be noted: Gynecologic cancer cell panel viability, ATPlite luminescence, 48 h; series mostly up to 57.5 µM. Summed up: as §2
Test [15] relates to Tov-21-G. The description is as above. To be noted: Gynecologic cancer cell panel viability, ATPlite luminescence, 48 h; series mostly up to 57.5 µM. Summed up:
as §2

For test [16], the system named is Tov112D. The test is described as above. To be noted: Gynecologic cancer cell panel viability, ATPlite luminescence, 48 h; series mostly up to 57.5 µM. In a few lines:
as §2

Test [17] is described as follows: Drug repurposing screens with cells derived from glioblastoma tumor samples (AID 1345199). Further: nearly all actives have a fitted effect of over 40% in size. Further: potency means the concentration at half of the fitted maximal effect. To be noted: GBM patient neurospheres viability, ATP luminescence, 48 h. Summed up: (§3)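 Primary testing used CD133+ neurospheres from four GBM patients, seven concentrations, 48 h exposure and ATP-based viability; confirmation added three slower-growing patient lines.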
The test system of test [18] is astro. The description is as above. Particulars: viability, ATP luminescence, 48 h; series mostly up to 45.9 µM. Summed up: as §3
In test [19] the test system is OV90. Kind of test: Primary qHTS to identify gynecologic anti-cancer compounds using libraries of approved drugs and bioactive compounds (AID 1345084). Further: nearly all actives have a fitted effect of over 55% in size. Particulars: Gynecologic cancer cell panel viability, ATPlite luminescence, 48 h; series mostly up to 57.5 µM. In a few lines: as §2
The mark [20] stands for this setting: at 45.9 µM (top of the series), tumour line B.
Where [21] appears, read: at 45.9 µM (top of the series), tumour line D.
The mark [22] stands for this setting: at 46.1 µM (top of the series), tumour line C.

We go through six compounds from PubChem BioAssay (NCATS).

Where “and” joins values, the source holds several entries; their conditions need not be identical. Equal values may be shown once. Results filed as inconclusive are left out. Some structures have more than one record in an assay (separate samples or runs), and their calls can disagree. Values without a mark were called inactive. Calls of active or inactive are those of the source. The call rests on the fitted dose curve; in most records, active means well fitted curve in the direction sought with a large enough effect; inconclusive means small, poorly fitted or top-dose-only effect, or another doubt; inactive means no such curve, though single readings can be large; an effect the other way counts as inactive or inconclusive.
On the % scale 0 is the no-effect control and ±100 the full control effect.

Take `CC(C)c1ccc2c(c1)c(SC(C)(C)C)c(CC(C)(C)C(=O)O)n2Cc1ccc(Cl)cc1`: the Potency result in [1], in test [2], in test [4] and in [5] was “inactive” throughout. Also, the result in test [3] was inactive.

In the case of `NNc1nncc2ccccc12`, the Potency entry in test [1], in [2], in test [4], in test [5], in test [6] and in [7] was “inactive” throughout. The Potency entry in test [8], in [9], in [10], in [11], in test [12] and in [13] was “inactive” each time. Further, the Potency entry in test [14], in test [15], in [16] and in test [18] was “inactive” throughout. Further, the outcome in [3] was “inactive [at 17.4 µM]”. For the same compound, the activity, negative = cell killing is -13.5% in [17] (at 20 µM (top of the series), tumour line C); -20% in test [17] (at 21.2 µM (top of the series), tumour line B); -12.5% in test [17] (at 21.2 µM (top of the series), tumour line D).

For `COc1ccccc1N1CCN(CCN(C(=O)C2CCCCC2)c2ccccn2)CC1`, the Potency result in test [1], in [2], in test [4], in test [5], in test [6] and in [7] was “inactive” each time. Also, the Potency entry in [8], in test [9], in test [10], in test [19], in test [13] and in test [14] was “inactive” throughout. The Potency result in [15] and in test [16] was “inactive” each time. In addition, the result in test [3] was inactive.

In the case of `CN(c1nccc(=O)[nH]1)C1CCN(c2nc3ccccc3n2Cc2ccc(F)cc2)CC1`, the Potency result in test [1], in test [2], in [4], in test [5], in [6] and in test [7] was “inactive” in each case. For the same compound, the Potency result in test [8], in [9], in [10], in test [11], in test [12] and in [19] was “inactive” in each case. The Potency result in test [13], in [14], in test [15], in [16] and in test [18] was “inactive” each time. In addition, the call in test [3] was inactive. Moreover, the activity, negative = cell killing in test [17] (setting [20]) was -7.08%; in [17] (setting [21]), -20%; in test [17] (setting [22]), -6.39%.

As to `O=C(O)CCNC(=O)c1ccc(N=Nc2ccc(O)c(C(=O)O)c2)cc1`, the Potency result in test [1], in test [2], in [4], in test [5], in test [6] and in [7] was “inactive” each time. Further, the Potency entry in [8], in [9], in [10], in test [11], in [12] and in test [19] was “inactive” in each case. The Potency result in [13], in [15], in test [16] and in [18] was “inactive” each time. The call in [3] was inactive. Also, the activity, negative = cell killing in [17] (setting [20]) was -6.99%; in test [17] (setting [21]) it was -11.2%; in [17] (at 46 µM (top of the series), tumour line A), -28%; in test [17] (setting [22]) it was -6.53%.

As to `CC(C)c1nc(CN(C)C(=O)N[C@H](C(=O)N[C@@H](Cc2ccccc2)C[C@H](O)[C@H](Cc2ccccc2)NC(=O)OCc2cncs2)C(C)C)cs1`, the Potency entry in test [1], in [2], in test [4], in [5], in [6] and in test [7] was “inactive” throughout. Moreover, the Potency entry in test [8], in test [9], in test [10], in test [11], in test [12] and in test [19] was “inactive” in each case. In addition, the Potency result in test [13], in test [14], in test [15], in test [16] and in test [18] was “inactive” throughout. Also, the compound was classed as inactive in [3]. For the same compound, the activity, negative = cell killing in [17] (setting [20]) was -7.95% and -4.95%; in test [17] (setting [21]) it was -23.9% and -23.8%; in [17] (setting [22]) it was -26.2% and -16%. Moreover, the Potency in test [17] (tumour line A) was 17.8 µM (active).
